Source: PubChem
In the library only some 2.9% were active in any assay of this set; here they are far more common.
PME-1 inh – PME-1 (human) inhibition | Q9Y570 | recombinant PME-1, FP-Rh probe fluorescence polarization | inhibition, % at 5.9 µM | 320,000 tested, 0.53% active;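 active = inhibition above the campaign mean of all compounds plus 3 SD, cut at about 26% in these data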;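 note: competitive labeling of PME-1 active site by serine hydrolase directed probe; 0% = PME-1 with DMSO and 100% = wells lacking PME-1 enzyme; inhibitors block probe labeling so polarization falls and inhibition rises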
PAFAH1B2 inh – inhibitors of human PAFAH1B2; AID 492953; inhibition, % at 3.39 µM; 340,000 tested, 1.2% active; recombinant PAFAH1B2, FP-rhodamine activity probe, fluorescence polarization; P68402;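 active = inhibition above the mean of all tested compounds plus 3 SD, cut at about 24% in these data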;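 note: 0% = enzyme with DMSO and 100% = wells lacking PAFAH1B2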
Target sequence (P68402 whole entry, looked up): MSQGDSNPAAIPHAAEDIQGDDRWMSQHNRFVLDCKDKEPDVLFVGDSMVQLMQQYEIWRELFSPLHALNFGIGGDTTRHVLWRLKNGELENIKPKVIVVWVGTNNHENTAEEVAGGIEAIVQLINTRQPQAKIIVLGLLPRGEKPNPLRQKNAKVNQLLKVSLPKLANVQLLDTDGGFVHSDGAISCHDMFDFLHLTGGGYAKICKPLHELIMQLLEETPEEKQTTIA
Fam108B inh – blocks mouse Fam108B hydrolase in RBBP9 counter-screen; recombinant Fam108B, FP-Rh probe fluorescence polarization; inhibition, % at 9.51 µM; 300,000 tested, 0.33% active; AID 1947;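 active = inhibition above the screen mean inhibition plus 3 SD, computed separately per campaign, cut at about 18% in these data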;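 note: inhibitors lower polarization as less probe binds the enzyme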
PAFAH1B3 FP inh – inhibitors of human PAFAH1B3; AID 492972; inhibition, % at 3.39 µM; 340,000 tested, 0.28% active; recombinant PAFAH1B3, FP-rhodamine probe, fluorescence polarization; Q15102;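 active = inhibition above the screen-wide average of all tested compounds plus 3 SD, cut at about 25% in these data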;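 note: 0% = enzyme with DMSO only and 100% = wells lacking PAFAH1B3 protein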
Target sequence (Q15102 whole entry, looked up): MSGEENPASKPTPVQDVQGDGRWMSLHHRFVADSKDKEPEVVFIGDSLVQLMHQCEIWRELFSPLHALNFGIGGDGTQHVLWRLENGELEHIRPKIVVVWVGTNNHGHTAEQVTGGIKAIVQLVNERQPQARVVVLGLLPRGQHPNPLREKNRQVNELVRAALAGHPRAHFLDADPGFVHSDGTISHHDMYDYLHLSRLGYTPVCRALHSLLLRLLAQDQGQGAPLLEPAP
PAFAH2 FP inh – inhibitors of human PAFAH2 | 340,000 tested, 0.99% active | inhibition, % at 3.39 µM | Q99487 | recombinant PAFAH2, FP-rhodamine activity probe, fluorescence polarization;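 active = inhibition above the mean over all tested compounds plus 3 SD, cut at about 30% in these data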;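 note: inhibitors block probe labeling of enzyme so polarization drops; 0% = enzyme with DMSO and 100% = wells lacking PAFAH2 protein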
pPAFAH inh – inhibitors of human plasma PAF acetylhydrolase (pPAFAH); Q13093; 330,000 tested, 1.5% active; inhibition, % at 3.39 µM; recombinant pPAFAH, FP-rhodamine probe fluorescence polarization;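 active = inhibition above the mean inhibition across the screen plus 3 SD, cut at about 25% in these data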;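 note: inhibitors block binding of the rhodamine activity-based probe so polarization drops; 0% = enzyme with DMSO and 100% = wells lacking pPAFAH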
Active calls of the source: *; . = not tested or not shown.

SMILES | PME-1 inh | PAFAH1B2 inh | Fam108B inh | PAFAH1B3 FP inh | PAFAH2 FP inh | pPAFAH inh
Cc1cc2c(cc1S(=O)(=O)NCC(C)c1ccccc1)n(C)c(=O)c(=O)n2C (stereo not given) | -4 | 26* | 3 | 6 | -6 | 1
CC(C)NC(=S)N/N=C1\CCCCC1C1CCCCC1 (stereo not given) | 2 | 29* | 4 | 7 | 5 | 8
COc1cc(OC)c(OC)cc1/C=N/NC(=O)c1cc(-c2cccn2C)n[nH]1 | 3 | 7 | 4 | 3 | 6 | 7
CCOC(=O)c1c(NC(=O)/C=C/C(=O)O)sc(C)c1-c1ccc(C(C)(C)C)cc1 | -3 | -4 | -10 | -16 | -2 | 33*
COc1cc(C[C@@H]2C(=O)OC[C@H]2Cc2ccc(OC)c(OC)c2)ccc1O | 2 | 2 | . | 8 | -1 | 2
CCn1c2ccccc2c2cc(NC(=O)c3ccccc3[N+](=O)[O-])ccc21 | 30* | 0 | 13 | 8 | 4 | 15
Cc1ccc(S(=O)(=O)N(C)C)cc1NC(=O)COC(=O)CCNS(=O)(=O)c1ccccc1 | . | 11 | . | 3 | 5 | .
O=C(O)c1cc(NN=Nc2cccc(S(=O)(=O)O)c2)cc([N+](=O)[O-])c1 | -2 | 3 | 3 | 8 | 6 | 10
c1ccc2nc3c(ccc4ccccc43)cc2c1 | . | 2 | . | 5 | 2 | .
O=C1/C(=C\c2ccco2)SC(=S)N1c1ccc(O)cc1 | 4 | -1 | 16 | 2 | -6 | 34*
Cc1ccccc1Nc1scc(-c2ccc(Cl)cc2)[n+]1-c1ccccc1C | . | 1 | . | 3 | -2 | .
O=C(O)c1ccc2c(c1)C(=O)/C(=C/c1ccccc1)C2=O | -4 | 21 | 15 | 39* | 13 | 27*
Cc1ccccc1N1CCN(CCN2C(=O)CC(=C3c4ccccc4-c4ccccc43)C2=O)CC1 | 2 | -1 | 0 | 5 | -8 | 18
CC(C)(C)N1C(=O)c2ccc(C(=O)O)cc2C1=O | 0 | 1 | 10 | 9 | 2 | -4
CCOC(=O)c1ccc2c(c1)C1C=CCC1C(C(=O)OCC)N2 (stereo not given) | 8 | 3 | 7 | 15 | 10 | 28*
Cc1cc(C)n2nc(SCC(=O)N3CCC(C)CC3)nc2n1 | . | 3 | . | -2 | 0 | 0
CC(OC(=O)c1ccc(O)cc1)C(=O)Nc1cc(C(F)(F)F)ccc1Cl (stereo not given) | -6 | 4 | -4 | 1 | -2 | -1
O=C(N/N=C/c1c(Cl)[nH]c2ccccc12)c1ccc2c(c1)OCCO2 | 29* | . | 5 | . | . | 23
COc1cc(/C=C/C(=O)OCC(=O)NC(=O)NC2CCCCC2)ccc1OC(F)F | -1 | 3 | 2 | 3 | 13 | -3
CCOc1ccc(OCCC(=O)OCC(=O)NC2CCCCC2)cc1 | 4 | 7 | 1 | 22 | 7 | 31*
CCOC(=O)C1CCN(C(=O)c2cc3cc4cc(OC)ccc4nc3o2)CC1 | -4 | 1 | -3 | -3 | 5 | 29*
CCN1CCc2c(sc(NC(=O)Cc3ccccc3)c2C(N)=O)C1 | 0 | 4 | 0 | -2 | 5 | -5
O=S(=O)(NOCc1ccc(Cl)cc1)c1ccc(Cl)cc1 | -10 | 56* | -1 | 7 | 15 | 29*
CNS(=O)(=O)c1ccc2c(c1)C(=O)c1cc(S(=O)(=O)NC)ccc1CC2 | . | -1 | . | -2 | 4 | -2
Cn1c(=O)[nH]c(N)c(Br)c1=O | . | 2 | . | 5 | -3 | .
SMILES | PME-1 inh | PAFAH1B2 inh | Fam108B inh | PAFAH1B3 FP inh | PAFAH2 FP inh | pPAFAH inh
O=C1CC(c2cccc(Br)c2)c2cc3c(cc2N1)CCC3 (stereo not given) | 0 | 5 | -6 | 4 | 1 | 28*
CCN(Cc1ccccc1)c1ccc(/C=N/NS(=O)(=O)c2cccc([N+](=O)[O-])c2)cc1 | 4 | 45* | 4 | -4 | 5 | 4
O=C(O)c1cccc(NS(=O)(=O)c2ccc(-c3ccc(S(=O)(=O)Nc4cccc(C(=O)O)c4)cc3)cc2)c1 | 0 | -1 | -3 | -2 | -4 | -2
CC(NS(=O)(=O)c1ccccc1)C1CC2CCC1C2 (stereo not given) | 0 | 25* | -2 | 3 | 11 | 7
COc1cc(/C=C2\SC(=O)N(Cc3ccc(Cl)cc3)C2=O)cc([N+](=O)[O-])c1O | . | 39* | . | 19 | 49* | .
O=[N+]([O-])c1cc(-c2ccc(/C=N\n3cnnc3)o2)cc([N+](=O)[O-])c1 | 3 | 1 | 14 | 5 | 3 | 27*
